Test results taken from PubChem BioAssay (NCI).
Compounds without any hit were thinned out: in the full panel of roughly 83,000, 20% have a hit.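 Cell lines were cultured in 96-well plates, exposed to a single compound concentration, and assessed for percent growth 48 hours later.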 Activity calls are given as the source filed them. The calls were made as follows: active = growth percent below 10; inactive = the rest.

How the values were obtained:
Experiment in all cases: NCI-60 one-dose screen, 48 h (100 = growth as untreated, 0 = no growth, -100 = all killed)
Conditions in all cases: 10 µM unless noted
[1] = test system: SR leukemia
[2] = test system: RPMI-8226 leukemia
[3] = test system: OVCAR-8 ovarian
[4] = test system: OVCAR-5 ovarian
[5] = test system: OVCAR-4 ovarian
[6] = test system: SK-OV-3 ovarian
[7] = test system: IGROV1 ovarian
[8] = test system: OVCAR-3 ovarian
[9] = test system: HS 578T breast
[10] = test system: NCI/ADR-RES ovarian
[11] = test system: T-47D breast
[12] = test system: BT-549 breast
[13] = test system: MDA-MB-435 melanoma
[14] = test system: SW-620 colon
[15] = test system: MCF7 breast
[16] = test system: HCT-116 colon
[17] = test system: HCC-2998 colon
[18] = test system: KM12 colon

Measured: growth

CC1(C)[C@@H](O)CC[C@]2(C)[C@H]3CC[C@@H]4[C@H]5[C@H](C(=O)/C=C\c6ccncc6)CC[C@]5(O)CC[C@@]4(C)[C@]3(C)CC[C@@H]12
inactive: [2] 12.1% | [3] 40.3% | [4] 47.5% | [5] 38.5% | [6] 113% | [7] 37.3% | [8] 34.6% | [9] 39.3% | [10] 25.5% | [11] 68.7% | [12] 68.2% | [13] 14.9% | [14] 26.5% | [15] 24.6% | [16] 14.9% | [17] 77.9% | [18] 39.2%
active: [1] 4.32%

CN1CCN(c2ccc(/C=N/n3cnc4oc(-c5ccccc5)cc4c3=N)cc2)CC1
inactive: [1] 36.6% | [2] 87.9% | [3] 96.1% | [4] 76.2% | [5] 83.1% | [6] 71.3% | [7] 36.7% | [8] 90.2% | [9] 63.8% | [10] 81.3% | [11] 84.1% | [12] 89.7% | [13] 94.7% | [14] 94% | [15] 81.1% | [16] 73.9% | [17] 101% | [18] 63.7%

CC(Nc1c(C#N)cnc2ccc(-c3cnc(N)nc3)cc12)c1ccccc1 (centres undefined)
inactive: [1] 14% | [3] 21.3% | [4] 23.5% | [5] 16.5% | [8] 15.3% | [10] 19.3% | [13] 15.5% | [14] 18.2% | [16] 10.7% | [18] 10.8%
active: [2] -11% | [6] -0.597% | [7] -16% | [9] -22.5% | [11] 9.18% | [12] 4.06% | [15] 8.42% | [17] 8.61%

CN1CCN(Cc2ccc(NC(=O)c3cncc(C#Cc4cnc5ccc(OCC6(C)COC6)nn45)c3)cc2C(F)(F)F)CC1
active: [1] -13.9% | [2] -17.7% | [3] -15.3% | [4] -73.2% | [5] -54.7% | [6] -90.8% | [7] -63.8% | [8] -74.5% | [9] -50.2% | [10] -58.1% | [11] -49.9% | [12] -62% | [13] -90.9% | [14] -44.8% | [15] -76% | [16] -75.5% | [17] -89.6% | [18] -82.1%

Cc1c(F)cc(C(N)=O)cc1NCC(=O)Nc1ccc([N+](=O)[O-])cc1
inactive: [1] 107% | [2] 110% | [3] 99.8% | [4] 89.5% | [5] 67.8% | [6] 106% | [7] 80.1% | [8] 96.7% | [9] 88.4% | [10] 96.6% | [11] 102% | [12] 98% | [13] 99.8% | [14] 92.9% | [15] 87.1% | [16] 99.9% | [17] 105% | [18] 98.6%

CCO/C=N/C1=C(C#N)C(c2ccc(OC)cc2)c2sc3c(C)cccc3c2O1 (centres undefined)
active: [2] 0.107% | [8] 7.72% | [13] -21.5%
inactive: [1] 17.9% | [3] 29.3% | [4] 34.4% | [5] 85.3% | [6] 50.3% | [7] 27.1% | [9] 16.6% | [10] 10.9% | [11] 34.5% | [12] 35.2% | [14] 33.5% | [15] 23.5% | [16] 12% | [17] 21.1% | [18] 19%

COc1ccc(-c2nc3cccc(O)c3c(=O)n2Cc2ccccc2)cc1COc1ccc(NC(C)=O)cc1
inactive: [1] 27.5% [3 µM] | [2] 44.5% [3 µM] | [3] 49.3% [3 µM] | [4] 64.2% [3 µM] | [5] 83% [3 µM] | [6] 67.2% [3 µM] | [7] 41.6% [3 µM] | [8] 66.9% [3 µM] | [9] 63.8% [3 µM] | [10] 51.1% [3 µM] | [11] 76.5% [3 µM] | [12] 55.4% [3 µM] | [13] 59.7% [3 µM] | [14] 27.9% [3 µM] | [15] 37.1% [3 µM] | [16] 22.1% [3 µM] | [17] 67.8% [3 µM] | [18] 39.8% [3 µM]

COc1cc(/C=C2\C(=O)Nc3cc(Cl)ccc32)ccc1OCc1ccc(F)cc1
inactive: [1] 97.5% | [2] 113% | [3] 98.7% | [4] 98.6% | [5] 83.2% | [6] 97.2% | [7] 72.7% | [8] 102% | [9] 91.7% | [10] 101% | [11] 94.1% | [12] 95.7% | [13] 103% | [14] 98.2% | [15] 57.1% | [16] 92.9% | [17] 96.8% | [18] 102%
